# Inconclusive results are not listed. Activity calls are given as the source filed them. The call rests on the fitted dose curve; in most records, active means well fitted cell-killing curve with a large enough effect; inconclusive means small, poorly fitted or top-dose-only effect, or effect the other way; inactive means no such curve, though single readings can be large or run the other way.
# Experiment: Quantitative High-Throughput drug screen in 47 multiple myeloma cell lines against the NCATS MIPE library collection: ARD_JJKsccE7 cell viability assay (AID 1918929)
# Conditions: ARD myeloma cell line viability, CellTiter-Glo, 48 h; series mostly up to 45.8 µM; viability: at the top concentration
# Excerpt: PI: Beverly A. Mock Ph.D.
# Laboratory of Cancer Biology and Genetics,
# Center for Cancer Research, National Cancer Institute,
# National Institute of Health, Bethesda, Maryland
# Drug resistance and disease progression are common in multiple myeloma (MM) patients, underscoring the need for new therapeutic combinations. […] We hypothesized that effective combinations would reduce MYC expression and enhance p16 activity. […] These preclinical data identify potentially useful drug combinations for evaluation in drug-resistant MM and reveal potential mechanisms of combined drug sensitivity.
# Described herein is the primary MIPE qHTS used to cherrypick compounds. Validated compounds were then further tested for potential synergistic activiy.
# [1] Peat TJ, Gaikwad SM, Dubois W, Gyabaah-Kessie N, Zhang S, Gorjifard S, Phyo Z, Andres M, Hughitt VK, Simpson RM, Miller MA, Girvin AT, Taylor A, Williams D, D'Antonio N, Zhang Y, Rajagopalan A, Flietner E, Wilson K, Zhang X, Shinn P, Klumpp-Thomas C, McKnight C, Itkin Z, Chen L, Kazandijian D, Zhang J, Michalowski AM, Simmons JK, Keats J, Thomas CJ, Mock BA. Drug combinations identified by high-throughput screening promote cell cycle transition and upregulate Smad pathways in myeloma. Cancer Lett. 2023 Aug 1;568:216284. doi: 10.1016/j.canlet.2023.216284. Epub 2023 Jun 24. PMID: 37356470; PMCID: PMC10408729.
# SEQUENCE No. (e.g., 1, 2, 3, etc.); […] (e.g., Cells, Incubation, Reagent, etc.); VALUE and DESCRIPTION.
# 1; Cells; 5 uL; white, solid bottom 1536-well Greiner assay plate.
# 2; Compounds; 23 nL; Kalypsis pin tool (Wako USA) equipped with a 1536-well pin head to transfer to the assay plates.
# 3; Incubation; 48 hours; 37C incubation.
# 4; Reagent;5uL; CellTiter Glo (Promega).
# 5; Detector; 425V; Luminescence; Viewlux PerkinElmer.
# NOTES (numbers refer to Sequence numbers above)
# 1. The cell-based screening methods employed in this study were like those previously published. Briefly, the corresponding myeloma cell lines were screened in 1,536-well plates with 500 cells, 5-uL per well for inhibition of cell viability (assessed by measuring ATP levels with CellTiterGlo).
# 2. NCATS MIPE 4.0 library of approved and investigational drugs were added using the Kalypsis pin tool. Wells treated with DMSO only for 100% viability and media only wells for 0% viability were used as controls.
# 3. The assay plates were covered and incubated for 48 hours in a 37C, 5% CO2 incubator with controlled humidity.
# 4. After 48 hours, CellTilter-GloTM luminescent substrate mix (Promega) reagent was added to the assay plate and plates we incubated for 5 min at room temperature.
# 5. Signal was measured as median relative luminescence units on a ViewLux (PerkinElmer) multiplate reader.
# [1] Heske CM, Davis MI, Baumgart JT, Wilson K, Gormally MV, Chen L, Zhang X, Ceribelli M, Duveau DY, Guha R, Ferrer M, Arnaldez FI, Ji J, Tran HL, Zhang Y, Mendoza A, Helman LJ, Thomas CJ. Matrix Screen Identifies Synergistic Combination of PARP Inhibitors and Nicotinamide Phosphoribosyltransferase (NAMPT) Inhibitors in Ewing Sarcoma. Clin Cancer Res. 2017 Dec 1;23(23):7301-7311. doi: 10.1158/1078-0432.CCR-17-1121. Epub 2017 Sep 12. PMID: 28899971; PMCID: PMC6636827.
# Potency means the concentration at half of the fitted maximal effect.
Structure (SMILES),Potency,viability
CC[C@H]1C=CC=CC[C@@H](C)[C@H](O)[C@@](C)(O)C(=O)[C@@H](C)[C@H](O)[C@@H](C)C(=O)[C@@H](C)[C@H](O)[C@@H](C)C=CC(=O)O[C@@H]2[C@@H](C)[C@H](CC1)O[C@]1(CC[C@H](C)[C@H](C[C@@H](C)O)O1)[C@H]2C,1 nM (active),–
CN1[C@H]2CC(O)C[C@H]1[C@H]1O[C@H]12 (stereo not given in full),–,141% (inactive)
COCC1(CO)C(=O)C2CCN1CC2 (stereo not given),20900 nM (active),–
Clc1ccccc1C(c1ccccc1)(c1ccccc1)n1cccn1,–,134% (inactive)
CN1CCN(c2ccc([N+](=O)[O-])c3no[n+]([O-])c23)CC1,23500 nM (active),–
CCNC(=O)CC1N=C(c2ccc(Cl)cc2)c2cc(OC)ccc2-n2c(C)nnc21 (stereo not given),13200 nM (active),–
COc1cccc2c1[C@]13CCN(CC4CC4)[C@H](C2)[C@]1(OC)CCC(=O)C3,–,115% (inactive)
C[C@@]12OC(=O)[C@]1([C@@H](O)[C@@H]1C=CCCC1)NC(=O)[C@H]2CCCl,1 nM (active),–
CC(=O)Nc1ccc(OC[C@](C)(O)C(=O)Nc2ccc([N+](=O)[O-])c(C(F)(F)F)c2)cc1,–,120% (inactive)
O=c1[nH]c2ccccc2n1C1CCN(Cc2ccc(-c3[nH]c4cc5ncnc5cc4nc3-c3ccccc3)cc2)CC1,18700 nM (active),–
O=c1[nH]c2ccc(Cl)cc2c(N[C@@H]2CN3CCC2CC3)c1-c1nc2ccccc2[nH]1,935 nM (active),–
CSCC[C@@H](NC(=O)[C@@H](Cc1ccccc1)NC(=O)CNC(=O)CNC(=O)[C@@H](N)Cc1ccc(O)cc1)C(=O)O,–,146% (inactive)
CCNC(=O)C[C@@H]1N=C(c2ccc(Cl)cc2)c2cc(OC)ccc2-n2c(C)nnc21,264 nM (active),–
O=C(Nc1ccncc1)C(=O)c1cn(Cc2ccc(Cl)cc2)c2ccccc12,41.8 nM (active),–
C[C@@H]1CC[C@H]2[C@@H](C)C(=O)O[C@@H]3O[C@@]4(C)CC[C@H]1[C@]32OO4,–,127% (inactive)
CC(=Cc1csc(C)n1)[C@@H]1C[C@H]2O[C@@H]2CCC[C@H](C)[C@@H](O)[C@@H](C)C(=O)C(C)(C)[C@@H](O)CC(=O)O1,1 nM (active),–
CC(=CCCC1=CCC(C2=CC(=O)OC2O)OC1O)CCC1=C(C)CCCC1(C)C (stereo not given),–,133% (inactive)
CCOP(=O)(OCC)C(C)NC(=O)N(CCCl)N=O (stereo not given),–,145% (inactive)
CCC(=O)OC1CCC2C3CCC4=CC(=O)CC[C@@]4(C)C3CC[C@]12C (stereo not given in full),–,118% (inactive)
CC(=O)N(C)c1cccc(-c2ccnc3c(C(=O)c4cccs4)cnn23)c1,20900 nM (active),–

Structure (SMILES),Potency,viability
CC(C)(O)C=CC(=O)[C@](C)(O)[C@H]1[C@H](O)C[C@]2(C)[C@@H]3CC=C4[C@@H](C=C(O)C(=O)C4(C)C)[C@]3(C)C(=O)C[C@@]12C,296 nM (active),–
COC(=O)[C@@H](N)CCCN=C(N)N[N+](=O)[O-],–,127% (inactive)
O=S(=O)(CC1CS1)c1ccc(Oc2ccccc2)cc1 (stereo not given),–,142% (inactive)
COc1ccc2c(c[n+](C)c3c4cc5c(cc4ccc23)OCO5)c1OC,7430 nM (active),–
CCc1c(C(=O)C(N)=O)c2c(OCC(=O)O)cccc2n1Cc1ccccc1,–,135% (inactive)
CC[C@@H]1[C@@H](C)O[C@@](O)([C@@H](C)[C@H](O)[C@H](C)[C@H]2OC(=O)C=CC=C[C@@H](C)[C@@H]([C@@H](C)[C@@H](O)[C@H](C)[C@@]3(O)C[C@H](O[C@H]4C[C@H](O)[C@H](O)[C@H](C)O4)[C@H](CC)[C@@H](C)O3)OC(=O)C=CC=C[C@@H]2C)C[C@H]1O[C@H]1C[C@H](O)[C@H](O)[C@H](C)O1,372 nM (active),–
C[C@]12Cc3cn[nH]c3C[C@@H]1CC[C@@H]1[C@H]2CC[C@@]2(C)[C@H]1CC[C@]2(C)O,–,97.4% (inactive)
C#CC1(O)CCC2C3CCC4=CC(=O)CCC4(C)C3CCC21C (stereo not given),–,113% (inactive)
Cc1ccccc1-n1c(Cn2ncc3c(N)ncnc32)nc2cccc(C)c2c1=O,118 nM (active),–
CCN1CCN(C(=O)Cc2ccc(Nc3ncc(F)c(Nc4ccc(C(=O)Nc5ccccc5Cl)cc4)n3)cc2)CC1,743 nM (active),–
c1ccc(CCCN2CCN(CCOC(c3ccccc3)c3ccccc3)CC2)cc1,–,110% (inactive)
NC1CC1c1ccccc1 (stereo not given),–,94.8% (inactive)
C=C[C@@H]1CN2CCC1C[C@H]2[C@H](O)c1ccnc2ccccc12 (stereo not given in full),–,138% (inactive)
C[C@H]([C@H](O)CCC(C)(C)O)[C@H]1CC[C@@]2(O)C3=CC(=O)[C@@H]4C[C@@H](O)[C@@H](O)C[C@]4(C)[C@@H]3CC[C@]12C,–,111% (inactive)
CCCCCC[C@H]1C(=O)O[C@H](C)[C@H](NC(=O)c2cccc(NC=O)c2O)C(=O)O[C@@H](C)[C@@H]1OC(=O)CC(C)C,372 nM (active),–
CC(=O)O[C@@]12CO[C@H]1C[C@H](O)[C@@]1(C)C(=O)[C@H](O)C3=C(C)[C@@H](O)C[C@@](O)([C@@H](OC(=O)c4ccccc4)[C@@H]21)C3(C)C,2090 nM (active),–
C[C@]12CCC(=O)C(O)=C1CC[C@@H]1[C@H]3CCC(=O)[C@@]3(C)CC[C@@H]12,–,113% (inactive)
COc1ccc2c(c1)CN(C)CC2c1ccc(Cl)c(Cl)c1 (stereo not given),10500 nM (active),–
COc1ccc(CC2NCCc3cc(OC)c(OC)cc32)cc1OC (stereo not given),–,76.1% (inactive)
C[C@]12CC[C@H]3[C@@H](CCC4=CC(=O)CC[C@@]43C)[C@H]1CC[C@H]2O,–,96.6% (inactive)

# Reference: PubChem BioAssay (NCATS)
